# Laboratory results as given in PubChem BioAssay (NCI).
# This is part of a sample that, as a whole, favours compounds with a hit. Of some 83,000 tested, about 20% had one in any assay.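 A percent growth of 40 corresponds to 60% growth inhibition; 0 means no net growth; -100 means all cells died. Active threshold: below 10.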 Activity calls are given as the source filed them.
# System: RXF 393 renal
# Test: NCI-60 one-dose screen, 48 h (100 = growth as untreated, 0 = no growth, -100 = all killed)
# Conditions: 10 µM unless noted
row,SMILES,growth
1,CC1O[C@@H]2C[C@@](O)([C@H]1O)n1c3ccccc3c3c4c(c5c6ccccc6n2c5c31)C(=O)NC4=O (some centres undefined),49.2% (inactive)
2,COC1=CC(c2ccc[nH]2)=N/C1=C\c1[nH]c(C)c(CC(=O)OCc2ccccc2)c1C,-26.7% (active)
3,NC(=O)c1ccc(NC(=O)c2oc3ccccc3c2-c2cnn(-c3ccccc3)c2)cc1,-29.1% [50 µM] (active)
4,CCOC(=O)N1CCN(S(=O)(=O)c2oc(-c3ccc(Cl)cc3)nc2C#N)CC1,83.8% (inactive)
5,Cc1nn(-c2ccccc2)c(N2CCCCC2)c1/C=N/NC(=O)Cn1c(=O)sc2ccccc21,89.9% (inactive)
6,CN(C)c1ccc(C(=NO)c2ccc(N(C)C)cc2)cc1,33.5% (inactive)
7,Clc1ccc(-c2nc(-c3c[nH]c4ncccc34)cs2)cc1,18.5% [100 µM] (inactive)
8,COc1ccc(C(c2cc(OC)c(OC)c(OC)c2)N2CCCC2)cc1 (centres undefined),103% (inactive)
9,COc1cccc(C(=O)OCC(O)C(=O)NC23CC4CC(CC(C4)C2)C3)c1 (centres undefined),109% (inactive)
10,C=CC(=O)N1CCN(c2ccc3cccc(NC(=O)c4cnc(C)cn4)c3n2)CC1,11.4% (inactive)
11,CCOC(=O)c1c(C)c2c(n1C)CSc1cc(S(=O)(=O)c3ccccc3)c(=O)[nH]c1-2,44.3% [100 µM] (inactive)
12,CCCCCCCCNc1cc2c3c(c1)CCCN3CCC2,29.1% (inactive)
13,COc1ccc(OC)c(-c2cn3nc(-c4c[nH]c5ccc(Br)cc45)sc3n2)c1,67.8% (inactive)
14,CS(=O)(=O)Nc1cc(-c2ccc3ncnc(Nc4ccc5c(cnn5Cc5cccnc5)c4)c3c2)cnc1Cl,44.4% (inactive)
